From PubChem BioAssay
The source made the active and inactive calls.

What was measured:
[1] = small molecules captured by biotinylated probe aFSTL3 – biochemical, small-molecule microarray, fluorescence 635/667, stem cell growth factor project, primary screen (AID 1064); conditions: higher = more signal;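 further: measures binding of the biotinylated anti-FSTL3 antibody to printed compounds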
[2] = binders from COS7 lysate, DM2A8 probe, primary screen, torsin A project, cell lysate, small-molecule microarray, fluorescence 635/667 (AID 1065); conditions: higher = more signal, COS7 lysate expressing mutant human TOR1A
[3] = small molecules captured by biotinylated probe aFGF2 – biochemical, small-molecule microarray, fluorescence 635/667, stem cell growth factor project, primary screen (AID 1067); conditions: higher = more signal;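 further: measures binding of biotinylated aFGF2 protein to printed compounds on slides; z-score merges feature fluorescence and signal-to-noise across triplicate slides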
[4] = small molecules captured by biotinylated probe aFGF10 – biochemical, small-molecule microarray, fluorescence 635/667, stem cell growth factor project, primary screen (AID 1071); conditions: higher = more signal;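 further: score merges 667 nm spot intensity and signal to noise from triplicate slides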
[5] = target: Neurogenic locus notch homolog protein 2 (Homo sapiens) (UniProt Q04721); experiment: small molecules binding Notch2 protein – biochemical, small-molecule microarray, 635 nm fluorescence, stem cell growth factors, primary screen (AID 1073); conditions: higher = more signal
[6] = target: Pro-neuregulin-1, membrane-bound isoform (Homo sapiens) (UniProt Q02297); experiment: small molecules binding neuregulin-1 protein – biochemical, small-molecule microarray, fluorescence 635/667, psychiatric disease protein project, primary screen (AID 1075); conditions: NRG1 binding, 635 nm fluorescence, higher = more signal;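 further: score combines 667 nm spot fluorescence with signal to noise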
Sequence of Pro-neuregulin-1, membrane-bound isoform (Homo sapiens) (Q02297 whole entry, looked up, the tested form may be a part, canonical isoform): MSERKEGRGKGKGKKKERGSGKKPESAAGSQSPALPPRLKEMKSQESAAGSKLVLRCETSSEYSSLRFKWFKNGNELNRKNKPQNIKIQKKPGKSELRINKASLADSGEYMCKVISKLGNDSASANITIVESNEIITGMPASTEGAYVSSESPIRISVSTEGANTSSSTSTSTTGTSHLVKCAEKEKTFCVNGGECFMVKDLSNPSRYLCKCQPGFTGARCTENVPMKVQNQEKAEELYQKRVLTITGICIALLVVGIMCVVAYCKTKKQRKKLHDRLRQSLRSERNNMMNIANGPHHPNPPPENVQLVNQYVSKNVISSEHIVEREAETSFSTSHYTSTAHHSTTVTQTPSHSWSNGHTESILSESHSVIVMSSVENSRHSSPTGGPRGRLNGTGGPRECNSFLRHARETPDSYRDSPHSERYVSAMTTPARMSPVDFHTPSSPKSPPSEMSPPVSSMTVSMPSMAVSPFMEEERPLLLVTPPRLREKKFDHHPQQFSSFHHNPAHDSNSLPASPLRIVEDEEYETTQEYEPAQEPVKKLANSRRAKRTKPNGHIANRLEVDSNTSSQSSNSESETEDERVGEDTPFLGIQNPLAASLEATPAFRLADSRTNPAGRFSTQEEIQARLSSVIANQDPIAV

[7] = test system: Neuregulin-1 EGF-like domain; experiment: small molecules binding NRG1 EGF domain – biochemical, small-molecule microarray, 635 nm fluorescence, primary screen (AID 1081); conditions: higher = more signal;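 further: binding of the protein to compounds printed on small-molecule microarray slides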
[8] = FRG1 expression reporter modulators in myotubes – cell-based, C2C12 myotubes, firefly/Renilla luciferase, luminescence, FRG1 inhibition for FSHD, primary screen (AID 1084); conditions: FRG1 promoter luciferase, higher = more signal, called active from +8 up or from −8 down
[9] = small molecules captured by biotinylated probe aFST – biochemical, small-molecule microarray, fluorescence 635/667, stem cell growth factor project, primary screen (AID 1086); conditions: higher = more signal;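 further: score merges 667 nm fluorescence with signal-to-noise of each printed compound spot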
[10] = binders of probe aHhip on microarray, primary screen, stem cell growth factor project, biochemical, small-molecule microarray, fluorescence 635/667 (AID 1087); conditions: higher = more signal;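 further: score merges spot fluorescence at 667nm with spot signal to noise ratio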
[11] = test system: PRMT1 (protein arginine N-methyltransferase 1); experiment: small molecules binding arginine methyltransferase PRMT1 – biochemical, small-molecule microarray, 635 nm fluorescence, primary screen (AID 1088); conditions: higher = more signal;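 further: binding of Prmt1 protein to compounds spotted on small-molecule microarray slides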
[12] = growth effects on S. cerevisiae YJM789 – YJM789 clinical isolate, OD600, 24 h, basal, primary screen (AID 1089); conditions: higher = more signal, called active from +8 up or from −8 down;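 further: growth of clinical yeast isolate S. cerevisiae YJM 789 seeded 1000 cells per well; test concentration not given here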
[13] = S. pombe growth modifiers, basal conditions – strain 972, OD600, 24 h, no modulator, primary screen (AID 1090);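 further: basal condition with compound alone and no growth modifier present; test concentration not given here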; conditions: S. pombe 972 growth, higher = more signal, called active from +8 up or from −8 down
[14] = budding yeast growth modifiers under rapamycin – strain BY4716, OD600, 96 h, primary screen (AID 1091); further: test concentration not given here; conditions: S. cerevisiae BY4716 + rapamycin, higher = more signal, called active from +8 up or from −8 down
[15] = target: Torsin-1A-interacting protein 2 (Homo sapiens) (UniProt Q8NFQ8); experiment: small molecules binding lysate-expressed LULL1 – cell lysate, human LULL1 lysate, 635/667 nm fluorescence, primary screen (AID 1092); conditions: small-molecule microarray, hLULL1 lysate binding, 635 nm fluorescence; higher = more signal;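 further: probe is lysate of COS7 cells overexpressing human LULL1; score merges per-feature 667 nm fluorescence with signal-to-noise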
Sequence of Torsin-1A-interacting protein 2 (Homo sapiens) (Q8NFQ8 whole entry, looked up): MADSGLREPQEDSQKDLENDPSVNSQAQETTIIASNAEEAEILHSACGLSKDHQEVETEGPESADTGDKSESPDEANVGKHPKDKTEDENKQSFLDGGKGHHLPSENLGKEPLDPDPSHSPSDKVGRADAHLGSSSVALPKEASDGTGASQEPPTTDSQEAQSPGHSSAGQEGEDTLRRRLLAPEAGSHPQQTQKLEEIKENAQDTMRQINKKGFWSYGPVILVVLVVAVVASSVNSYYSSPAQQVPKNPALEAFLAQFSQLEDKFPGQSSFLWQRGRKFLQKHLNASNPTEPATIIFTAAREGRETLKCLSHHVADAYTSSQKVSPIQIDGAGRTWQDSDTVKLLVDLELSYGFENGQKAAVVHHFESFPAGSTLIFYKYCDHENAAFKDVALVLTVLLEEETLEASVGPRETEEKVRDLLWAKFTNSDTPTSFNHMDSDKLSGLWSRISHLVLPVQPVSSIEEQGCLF

[16] = optical density change of DRC41 E. coli – strain DRC41, OD650, 24 h, E. coli filamentation project, primary screen (AID 1093);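 further: MC1000 strain lacking acrAB efflux and sulA so SOS filamentation is blocked; test concentration not given here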; conditions: E. coli DRC41 growth, higher = more signal, called active from +8 up or from −8 down
[17] = probe aLefty2 binding to arrayed compounds – biochemical, biotinylated probe, 635/667 nm fluorescence, primary screen (AID 1094); conditions: small-molecule microarray, higher = more signal;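 further: score merges spot fluorescence near 667 nm with spot signal-to-noise ratio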
[18] = test system: Noggin (protein binding on small-molecule microarray); experiment: small molecules binding Noggin protein – biochemical, 635/667 nm fluorescence, primary screen (AID 1095); conditions: 635 nm fluorescence, higher = more signal;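 further: score merges 667 nm feature fluorescence with signal to noise over triplicate slides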
[19] = target: Neurogenic locus notch homolog protein 3 (Homo sapiens) (UniProt Q9UM47); experiment: small molecules binding NOTCH3 protein – biochemical, 635/667 nm fluorescence, primary screen (AID 1096); conditions: small-molecule microarray, 635 nm fluorescence, higher = more signal
Sequence of Neurogenic locus notch homolog protein 3 (Homo sapiens) (Q9UM47 whole entry, looked up): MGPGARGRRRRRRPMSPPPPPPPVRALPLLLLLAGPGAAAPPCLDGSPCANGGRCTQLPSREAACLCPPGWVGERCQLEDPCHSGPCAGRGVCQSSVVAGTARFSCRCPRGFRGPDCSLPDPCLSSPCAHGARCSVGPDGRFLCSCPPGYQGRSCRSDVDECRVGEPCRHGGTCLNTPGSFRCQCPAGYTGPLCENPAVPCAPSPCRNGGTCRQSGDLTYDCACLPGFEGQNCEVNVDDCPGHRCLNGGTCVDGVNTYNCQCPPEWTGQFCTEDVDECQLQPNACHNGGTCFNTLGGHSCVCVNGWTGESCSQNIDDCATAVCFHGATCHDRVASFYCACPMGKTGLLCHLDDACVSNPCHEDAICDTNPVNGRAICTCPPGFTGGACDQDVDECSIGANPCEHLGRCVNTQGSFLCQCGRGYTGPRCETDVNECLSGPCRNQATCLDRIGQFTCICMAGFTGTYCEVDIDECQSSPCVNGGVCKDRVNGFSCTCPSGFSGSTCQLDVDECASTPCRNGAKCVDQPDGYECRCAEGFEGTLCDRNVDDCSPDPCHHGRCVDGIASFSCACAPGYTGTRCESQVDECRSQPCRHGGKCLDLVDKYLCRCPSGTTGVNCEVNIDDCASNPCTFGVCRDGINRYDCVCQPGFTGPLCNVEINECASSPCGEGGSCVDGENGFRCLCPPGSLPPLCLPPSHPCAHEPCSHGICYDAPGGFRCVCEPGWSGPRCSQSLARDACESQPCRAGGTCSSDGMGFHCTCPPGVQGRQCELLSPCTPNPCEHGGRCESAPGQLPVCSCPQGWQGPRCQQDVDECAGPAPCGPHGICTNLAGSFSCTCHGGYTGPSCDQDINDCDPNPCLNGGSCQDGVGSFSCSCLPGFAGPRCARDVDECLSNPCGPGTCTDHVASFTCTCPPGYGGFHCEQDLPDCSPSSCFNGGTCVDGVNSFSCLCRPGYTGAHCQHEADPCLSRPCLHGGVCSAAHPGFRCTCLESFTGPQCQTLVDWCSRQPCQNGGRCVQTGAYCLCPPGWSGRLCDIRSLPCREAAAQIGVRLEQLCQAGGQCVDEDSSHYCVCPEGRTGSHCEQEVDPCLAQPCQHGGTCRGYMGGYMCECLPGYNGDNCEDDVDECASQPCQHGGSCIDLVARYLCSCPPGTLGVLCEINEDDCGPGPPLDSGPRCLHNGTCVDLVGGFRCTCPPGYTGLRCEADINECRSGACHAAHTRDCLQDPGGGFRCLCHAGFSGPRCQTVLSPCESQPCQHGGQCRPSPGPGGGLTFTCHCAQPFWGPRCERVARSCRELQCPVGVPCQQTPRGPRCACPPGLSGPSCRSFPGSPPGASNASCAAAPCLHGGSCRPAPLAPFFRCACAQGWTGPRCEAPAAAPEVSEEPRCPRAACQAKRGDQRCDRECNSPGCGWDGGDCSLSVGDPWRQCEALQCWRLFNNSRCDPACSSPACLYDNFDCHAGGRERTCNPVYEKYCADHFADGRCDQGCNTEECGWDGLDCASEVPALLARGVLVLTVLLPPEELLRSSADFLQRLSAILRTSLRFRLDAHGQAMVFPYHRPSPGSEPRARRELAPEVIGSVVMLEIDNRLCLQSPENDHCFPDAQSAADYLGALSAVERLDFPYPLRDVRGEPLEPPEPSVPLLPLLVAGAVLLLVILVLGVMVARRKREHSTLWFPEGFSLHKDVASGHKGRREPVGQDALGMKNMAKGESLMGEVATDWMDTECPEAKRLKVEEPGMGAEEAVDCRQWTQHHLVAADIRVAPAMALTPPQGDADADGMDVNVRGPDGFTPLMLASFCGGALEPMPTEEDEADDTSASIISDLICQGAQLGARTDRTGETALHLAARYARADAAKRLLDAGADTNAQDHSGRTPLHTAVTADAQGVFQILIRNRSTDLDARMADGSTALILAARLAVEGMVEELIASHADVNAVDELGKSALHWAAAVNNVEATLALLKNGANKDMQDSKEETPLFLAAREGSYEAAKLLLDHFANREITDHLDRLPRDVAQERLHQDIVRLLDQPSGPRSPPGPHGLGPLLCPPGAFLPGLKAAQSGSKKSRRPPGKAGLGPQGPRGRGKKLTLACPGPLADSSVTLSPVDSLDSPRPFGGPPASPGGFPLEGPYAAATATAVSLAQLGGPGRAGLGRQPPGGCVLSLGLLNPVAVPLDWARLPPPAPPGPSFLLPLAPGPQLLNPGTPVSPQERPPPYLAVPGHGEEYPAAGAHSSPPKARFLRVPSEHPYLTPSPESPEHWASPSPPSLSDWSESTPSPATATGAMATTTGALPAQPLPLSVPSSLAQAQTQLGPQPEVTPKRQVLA

[20] = probe aEGFR binding to arrayed compounds – biochemical, biotinylated probe, 635/667 nm fluorescence, primary screen (AID 1097); conditions: small-molecule microarray, higher = more signal;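 further: probe is a biotinylated anti-EGFR antibody binding compounds printed on slides; score combines fluorescence near 667 nm and signal to noise of each spot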

Row | SMILES | composite z-score [1] | composite z-score [2] | composite z-score [3] | composite z-score [4] | composite z-score [5] | composite z-score [6] | composite z-score [7] | z-score [8] | composite z-score [9] | composite z-score [10] | composite z-score [11] | z-score [12] | z-score [13] | z-score [14] | composite z-score [15] | z-score [16] | composite z-score [17] | composite z-score [18] | composite z-score [19] | composite z-score [20]
1 | O=C1C2C=CC(C(O)c3ccccn3)N(Nc3ccc([N+](=O)[O-])cc3)C2C(=O)N1c1ccccc1 (stereo not given) | 0.0747 | 0.369 | 0.0447 | 0.794 | 1.33 | 1.82 | 1.31 | 0.678 (inactive) | 0.512 | -0.0645 | 0.379 | -0.931 (inactive) | 0.587 (inactive) | -0.622 (inactive) | 1.12 | -1.36 (inactive) | -0.248 | -0.493 | 0.772 | -0.047
2 | C=CCNC(=O)[C@H]1[C@@H]2C(=O)O[C@@H](c3ccccc3)[C@@H](c3ccccc3)N2[C@@H](c2ccc(OCCO)cc2)[C@]12C(=O)N(C(=O)OCCOC)c1ccc(C#CCNC(N)=O)cc12 | 0.141 | 0.275 | -0.399 | 0.474 | 1.41 | 0.491 | 0.778 | -0.988 (inactive) | 0.942 | -0.246 | 1.55 | 1.91 (inactive) | 0.996 (inactive) | 4.55 (inactive) | 1.97 | -0.121 (inactive) | 0.247 | 1.84 | 1.11 | 0.0173
3 | COCCCNC(=O)[C@]1(Cc2ccccc2CN=[N+]=[N-])N=C(c2ccc(OCCCO)cc2)O[C@@H]1c1ccccc1N=[N+]=[N-] | 1.19 | 0.694 | 0.359 | 0.425 | 1.43 | 0.527 | 1.11 | -0.881 (inactive) | 0.762 | 0.0623 | 0.772 | -0.499 (inactive) | 1.07 (inactive) | 4.98 (inactive) | 2.27 | 1.11 (inactive) | 0.862 | 0.0289 | -0.217 | 0.371
4 | C[C@]1(C(=O)NC2CC2)c2ccccc2C(=O)N(Cc2cc(F)cc(C(F)(F)F)c2)[C@H]1c1ccc(CO)cc1 | -0.364 | -0.035 | -0.116 | -0.636 | -1.13 | 1.72 | 1.37 | -1.05 (inactive) | -0.527 | -0.256 | 1.52 | 0.257 (inactive) | -0.194 (inactive) | 0.217 (inactive) | 3.29 | 0.299 (inactive) | -0.188 | -0.104 | 0.518 | -0.312
5 | COc1cc(Cc2cc3c(c(-c4ccccc4)n2)[Si](C(C)C)(C(C)C)OC3)cc(OC)c1OC | 0.13 | 0.0203 | -0.141 | 0.305 | -0.374 | -0.289 | -0.683 | -0.277 (inactive) | 0.0647 | 0.0274 | -0.313 | 0.208 (inactive) | -0.949 (inactive) | -0.573 (inactive) | -0.501 | 1.22 (inactive) | -0.0991 | 0.331 | -0.108 | -0.0864
6 | COc1cccc(C)c1NC(=O)O[C@H]1[C@H](OC(=O)Nc2ccccc2-c2ccccc2)[C@@H](OC(=O)Nc2ccccc2-c2ccccc2)[C@@H](OC)O[C@@H]1CO | -0.182 | 0.968 | 0.141 | 1.17 | 1.61 | 1.74 | 1.38 | 0.945 (inactive) | 1.64 | 0.053 | 1.53 | 3.84 (inactive) | 2.59 (inactive) | 3.5 (inactive) | 3.54 | -0.692 (inactive) | 0.0426 | 1.36 | 0.542 | 0.0059
7 | CC[C@@H]1C=C(C(=O)O)[C@H](c2cccc(Cl)c2)N1S(=O)(=O)c1ccc(C)cc1 | 0.0801 | 0.969 | 0.0263 | 0.516 | 1.36 | 1.27 | 0.855 | -1.53 (inactive) | 0.177 | 0.0424 | 0.877 | -0.848 (inactive) | -0.874 (inactive) | -0.177 (inactive) | 3.5 | -0.944 (inactive) | 0.0595 | -0.791 | -0.118 | -0.128
8 | COC(=O)[C@@]1(Cc2ccc(F)cc2)[C@H]2c3cc(C(=O)N4CCCC4)n(C[C@H](O)CO)c3C[C@H]2CN1C(=O)c1ccccc1 | 0.468 | 0.501 | 0.474 | 0.697 | 1.17 | 2.15 | 1.16 | 3.49 (inactive) | 1.42 | 1.35 | -0.399 | -0.161 (inactive) | 1.34 (inactive) | -0.0363 (inactive) | 1.57 | -0.836 (inactive) | 1.03 | -0.123 | 0.176 | 0.732
9 | O=C1OCCC/C=C\[C@H]2OC34C=CCN(Cc5ccccc5)C(=O)[C@H]3N(CCO)C(=O)[C@@H]4C12 (stereo not given in full) | 0.166 | 1.08 | -0.226 | 0.866 | 0.479 | 1.79 | 1.53 | 0.0936 (inactive) | -0.342 | -0.0994 | 0.216 | -0.27 (inactive) | -1.72 (inactive) | -0.462 (inactive) | 2.22 | 2.29 (inactive) | 0.235 | -0.353 | 0.0094 | 0.0618
10 | C=CCNC(=O)[C@H]1[C@@H]2C(=O)O[C@@H](c3ccccc3)[C@@H](c3ccccc3)N2[C@@H](c2ccc(OCCO)cc2)[C@]12C(=O)Nc1ccc(C#Cc3ccc(OC)cc3)cc12 | -0.179 | 0.897 | 0.0566 | 0.705 | 1.46 | 1.52 | 1.22 | 0.744 (inactive) | 0.624 | 0.289 | 1.56 | 3.23 (inactive) | 2.1 (inactive) | 5.57 (inactive) | 2.75 | 0.741 (inactive) | 0.326 | 1.27 | 1.11 | 0.166
